Whole data set: some 33,000 sequences, median “E-score (-0.5 to 0.5)” near -0.013, cut for the highest 2% near 0.3. This excerpt belongs to a sample that is enriched for the highest values.
Target: T1, Msn1 (UniProt P22148)
T1 sequence: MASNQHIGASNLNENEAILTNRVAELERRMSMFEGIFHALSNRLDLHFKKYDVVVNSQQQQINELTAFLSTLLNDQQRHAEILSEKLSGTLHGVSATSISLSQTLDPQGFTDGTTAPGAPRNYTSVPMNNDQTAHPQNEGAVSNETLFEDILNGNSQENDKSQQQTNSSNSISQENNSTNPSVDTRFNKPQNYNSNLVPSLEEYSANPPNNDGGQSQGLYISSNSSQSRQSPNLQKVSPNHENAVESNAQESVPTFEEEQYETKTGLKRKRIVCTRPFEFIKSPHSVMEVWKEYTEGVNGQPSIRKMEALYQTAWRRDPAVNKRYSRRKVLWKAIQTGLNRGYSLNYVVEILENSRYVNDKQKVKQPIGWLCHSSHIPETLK
Test: PBM E-score (8-mer binding enrichment) (E-score (-0.5 to 0.5)); higher = stronger / more preferred TF binding
Conditions: protein concentration: 200 nM; construct: GST-full length
Experimental: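 Universal 'all 10-mer' protein binding microarrays (Agilent AMADID 015681) probed with GST-tagged S. cerevisiae TFs (full-length or DBD) made by in vitro transcription/translation (PURExpress), about 100-200 nM. Bound TF was detected with fluorescent anti-GST. Each ungapped 8-mer (which stands for itself and its reverse complement) is scored by the PBM enrichment score (E-score), a modified Wilcoxon-Mann-Whitney statistic from -0.5 to +0.5, computed with the Universal PBM Analysis Suite. Scale: above 0.35 generally sequence-specific binding.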

Sequence | PBM E-score
GGTTTGTA | 0.0228
CTGTCGTA | -0.0467
ATCATGTC | 0.278
ACTCGACC | -0.143
CGATGTAC | 0.169
CACAATCC | 0.119
GCACAATA | -0.126
ACGAGCTG | 0.0278
CCGGCTAG | -0.141
TACATACA | 0.207
CGTGGACA | 0.408
ACAGACAT | 0.399
GAGATGAA | 0.024
GACAAGTC | 0.419
CGGACCTA | 0.00062
AGTCAGGC | 0.0431
AAATTTAA | 0.238
ACCGCAAG | -0.0142
GGTGTCCA | 0.352
CTATGTGC | -0.0695
GACAAAGC | 0.393
CTGCGACC | -0.19
AGCGTAGG | -0.267
ATATGTCA | 0.401
GCAGGACC | -0.0863
ACTCAAAG | 0.0435

Sequence | PBM E-score
CTGAGACC | -0.18
CTGCTACC | -0.0604
AGACATAT | 0.47
CGCTAACC | -0.084
GCTGGAAA | -0.0496
CACCAGAC | 0.00954
CGCTATAC | -0.194
ATGGACAA | 0.485
ATTCGGCC | 0.0205
ACATACCG | 0.114
GGACTTAC | 0.273
ATAAAATC | 0.0924
CGACCTGA | 0.0583
GGAACAAC | 0.0504
AATGGACT | 0.19
CTGTGACA | 0.316
CGTGTCCC | 0.437
TGTCCGAA | 0.452
GTCATTGA | 0.0439
AGGACTAC | -0.122
CGACTTCA | 0.0948
ATAGTCTA | -0.0808
CTGGTATC | -0.0417
GGATAGAC | -0.0706
AAAAAGTC | 0.418
GATTGGAC | 0.109

Sequence | PBM E-score
ACAAATTG | 0.301
GAGTACTA | 0.198
GACATCCC | 0.374
CTTGGGTC | -0.123
GCATGGGC | -0.183
CTATGTCA | 0.167
GCGACATA | 0.299
ATGCCAAC | 0.0264
GTGACATA | 0.328
CAGGGACA | 0.47
GACAGACC | 0.0373
CTTTGTCC | 0.485
AACAATTA | 0.165
GAGACCTC | -0.0881
AAAACCAG | 0.152
ACATACAT | 0.309
GCACAAGA | -0.0415
CAAATGTG | 0.229
TAAGAAAA | 0.00824
CATAAAGC | -0.057
GAAATGTA | 0.245
ATAATGTG | -0.0687
AAGCAAAG | -0.064
ACATTTAT | 0.319
ATAGGACA | 0.457
TAGGGGCA | -0.254

Sequence | PBM E-score
GACAAATC | 0.473
AACAAGTA | -0.0396
CTTGGACC | -0.163
ATTTAGAG | 0.0544
ACAGTGCC | 0.063
GCGGACCA | 0.0483
ATTGGACA | 0.445
AGTATGTA | -0.0186
CGGACCAC | -0.0995
CGTGTCTA | 0.166
ACATATGC | -0.0219
AAAAGTAA | 0.25
CTACAAAC | -0.0616
CATATGTA | 0.245
ACACAAAA | 0.296
ACTGCTGG | -0.169
ACATATTA | 0.351
AGACAAGG | 0.162
AATATTGG | -0.0454
GTCTGAAA | 0.241
AGCCTCAC | -0.223
GGTCCAAA | -0.0431
ATCGTGCG | 0.306
CGGTACAA | 0.311
GCCGGTCC | -0.233
ATTCGGAA | 0.167

Sequence | PBM E-score
CAGTGTCA | -0.105
GCCTTTGA | 0.0544
CCGGGACC | -0.159
GTAATATA | 0.191
CAGTGTCG | 0.0205
ATGAGCAT | 0.017
GCGGGTGA | -0.0547
CTTACTGC | -0.143
CCATTGGC | -0.0912
CAACGACG | -0.0172
GTGTCTAA | 0.192
CGCTAGGA | -0.0538
TAAGTCCA | 0.26
CTGGTCGC | -0.0171
GCATCCAA | -0.225
ACAATGTA | 0.156
CTCGACAG | -0.14
ATCGTGCA | 0.125
ATAGGACC | -0.11
ACTAGCGA | 0.0418
ATGTCATA | 0.448
ACTTACTG | -0.113
CCACATAC | 0.0664
CATTTGCC | -0.00883
AGAGGTAG | -0.163
ATTATAAG | 0.103

Sequence | PBM E-score
CGATTAAA | 0.0941
CAACGACA | 0.307
CATGTCAA | 0.236
CTAGACAC | 0.0417
ACGCGCGC | 0.196
GTGTCCAA | 0.389
CCAGCGCC | -0.229
ATTGAACA | 0.124
CCAGACAA | 0.258
GGAGGACA | 0.4
ATGCGACG | -0.249
ATTAGGAC | 0.37
AGGACCAG | -0.141
ACAAAAAT | 0.372
CAATGACA | 0.298
CCAGCGCG | -0.158
GCTTGTAC | 0.267
ATGTTCAA | 0.185
ATAAGTCC | 0.422
CCATTTTA | 0.259
ATTATAAA | 0.17
AGCGGACA | 0.359
GACCGTGA | -0.0454
CGCCAGGC | -0.174
AGTGTCTG | 0.154
AATAGGAC | 0.387

Sequence | PBM E-score
ACAGACGA | 0.153
GTGACTGA | 0.0999
CCAGTACA | 0.177
GAAGGCTC | -0.291
AAGGTCCA | -0.0265
TACGGGGA | -0.11
GTTGAGGA | -0.00729
CTAATGTC | 0.378
ATGTCAGC | 0.194
TAGGCCTA | -0.0564
GAGTCCAA | -0.0901
TATGGAAA | 0.071
ATTGCTGC | -0.0878
GTCGATGA | -0.0803
CCGGTACA | 0.319
AGAAATCC | -0.0711
AGGACTAG | 0.273
CTGGGCCC | -0.252
CAAATGTC | 0.471
CGGACTGA | 0.0816
AAATGAGT | 0.0295
